From the supplement of paper PMC13380429
Unmarked numbers belong to inactive results.

Tested on: Vero E6 infected with SARS-CoV-2
Test: SARS-CoV-2 infection rate relative to infected DMSO; higher = more infection, active = 60 or less
Settings: 24 h

Compound | SARS-CoV-2 infection rate
Cc1ccccc1C(OCCN(C)C)c1ccccc1 (stereo not drawn) [orphenadrine] (10 µM) | 87%
Cc1ccccc1-c1cc(N2CCN(C)CC2)ncc1N(C)C(=O)C(C)(C)c1cc(C(F)(F)F)cc(C(F)(F)F)c1 [netupitant] (10 µM) | 94%
CCCCc1cc2ccccc2c(OCCN(C)C)n1 [dimethisoquin] (10 µM) | 71.5%
CCCCCOc1ccc(-c2cc(-c3ccc(C(=O)N[C@H]4C[C@@H](O)[C@@H](O)NC(=O)[C@@H]5[C@@H](O)[C@@H](C)CN5C(=O)[C@H]([C@H](O)CC(N)=O)NC(=O)[C@H]([C@H](O)[C@@H](O)c5ccc(O)c(OS(=O)(=O)O)c5)NC(=O)[C@@H]5C[C@@H](O)CN5C(=O)[C@H]([C@@H](C)O)NC4=O)cc3)no2)cc1 [micafungin] (10 µM) | 94.5%
OB1OCc2cc(F)ccc21 [tavaborole] (10 µM) | 108%
O=C(O)Cn1c(C(=O)Nc2nc(-c3ccccc3Cl)cs2)cc2ccccc21 (10 µM) | 93%
CC1/C=C/C=C/C=C/C=C/C=C/C=C/C=C/C(OC2O[C@H](C)[C@@H](O)[C@H](N)[C@@H]2O)CC(O)C(C(=O)O)C(O)CC(=O)CC(O)CC(O)CC(O)CC(=O)CCCC(=O)CC(=O)OC1C(C)CC(C)C(O)CC(=O)c1ccc(N)cc1 (stereo partly drawn) [candicidin] (0.833333 µM) | 100%
CCCCCCCC/C=C\CCCCCCCC(=O)NCCO [oleoylethanolamide] (10 µM) | 102%
O=C(c1cc(S(=O)(=O)Nc2ccccc2F)c(F)cc1Cl)N1CCN2CCC[C@@H]2C1 (10 µM) | 104%
O=c1ccc2ccc(OCCCCN3CCN(c4cccc5sccc45)CC3)cc2[nH]1 [brexpiprazole] (10 µM) | 98.5%
N=C(N)NC(=N)Nc1cccc(Cl)c1 [m-chlorophenylbiguanide] (10 µM) | 108%
NC(=O)CN1CC[C@@H](NC(=O)[C@@H]2CCCN2)C1=O (10 µM) | 110%
Cc1ccc(NC(=O)c2cccc(C(C)(C)C#N)c2)cc1Nc1ccc2ncn(C)c(=O)c2c1 (0.833333 µM) | 93.5%
NCC(CC(=O)O)c1ccccc1 (stereo not drawn) [fenigam] (10 µM) | 89%
COc1ccc(Cc2cnc(N)nc2N)cc1OC [diaveridine] (10 µM) | 101%
Cn1cc(-c2cnn3c(N)c(Br)c([C@@H]4CCCNC4)nc23)cn1 (10 µM) | 82%
Oc1c(Br)cc(Br)c2cccnc12 [broxyquinoline] (10 µM) | 104%
COC(=O)Nc1ccc(-c2nc(N3CCOCC3)c3cnn(C4CCN(Cc5cccnc5)CC4)c3n2)cc1 (10 µM) | 104%
C[C@H]1COc2c(C3(N)CC3)c(F)cc3c(=O)c(C(=O)O)cn1c23 [pazufloxacin] (10 µM) | 103%
Cc1cc(O)c2c(=O)c3c(O)cc(O)c4c5c(O)cc(O)c6c(=O)c7c(O)cc(C)c8c1c2c(c34)c(c78)c65 [hypericin] (10 µM) | 114%
Nc1ccn([C@@H]2O[C@H](CO)[C@@H](O)[C@@H]2O)c(=O)n1 [cytarabine] (0.833333 µM) | 97%
OCc1cc(C(O)CNCCCCCCOCCCCc2ccccc2)ccc1O (stereo not drawn) [salmeterol] (10 µM) | 54.5% (active)
C[C@H](c1ccc(F)cc1CCCC(=O)O)N(c1cc(F)ccc1F)S(=O)(=O)c1ccc(Cl)cc1 (10 µM) | 112%
CN(Cc1cnc2nc(N)nc(N)c2n1)c1ccc(C(=O)N[C@@H](CCC(=O)O)C(=O)O)cc1 [methotrexate] (10 µM) | 100%
CCC(=O)O[C@H](CC(=O)O)C[N+](C)(C)C [levocarnitine-propionate] (10 µM) | 104%
CCOC(=O)Nc1ccc2c(c1)N(C(=O)CN(CC)CC)c1ccccc1CC2 (10 µM) | 101%
CS(=O)(=O)CCNCc1nc(-c2ccc3ncnc(Nc4ccc(OCc5cccc(F)c5)c(Cl)c4)c3c2)cs1 (10 µM) | 116%
CN(C)/C=N/c1c(I)cc(I)c(CCC(=O)O)c1I [iopodic-acid] (10 µM) | 104%
